Data taken from PubChem BioAssay.

Assay: FRG1 expression reporter modulators in myotubes – cell-based, C2C12 myotubes, firefly/Renilla luciferase, luminescence, FRG1 inhibition for FSHD, primary screen (AID 1084)
Details: FRG1 promoter luciferase, higher = more signal, called active from +8 up or from −8 down

z-score, inactive:
[N-]=[N+]=Nc1ccccc1[C@H]1OC(c2ccc(OCCCO)cc2)=N[C@@]1(Cc1ccccc1)C(=O)N1CCCCC1 -1.02
CCCNC(=O)[C@@]1(c2ccc([N+](=O)[O-])cc2)CC(=O)N(C2CCCCC2)[C@@H]1c1ccc(CO)cc1 -1.31
CN1C(=O)C2C=CC(C(O)c3ccccn3)N(N(c3ccccc3)c3ccccc3)C2C1=O (stereo unspecified) 0.164
COCCOC(=O)N1C(=O)[C@@]2(c3cc(C#CC4=CCCCC4)ccc31)[C@H](c1ccc(O)cc1)N1[C@H](c3ccccc3)[C@H](c3ccccc3)OC(=O)[C@H]1[C@@H]2C(=O)N1CCN(c2ncccn2)CC1 0.214
C[N+](C)(C)CCCCCCNC(=O)[C@H]1C[C@H]2C(=O)N[C@@H](Cc3ccccc3)C(=O)N2[C@H]1c1ccc(O)cc1 2.26
O=C1NC(=O)C2C1C=CC(C(O)c1cccc3ccccc13)N2Nc1ccc(Cl)cc1Cl (stereo unspecified) -0.716
COC(=O)[C@@]1(Cc2ccc(F)cc2)[C@H]2c3cc(C(=O)N4CCCC4)n(CCc4ccc(O)c(O)c4)c3C[C@H]2CN1C(=O)c1ccccc1 0.332
O=C(CS)NCCCCCCNC(=O)[C@H]1C[C@H]2C(=O)N[C@@H](Cc3ccccc3)C(=O)N2[C@H]1c1ccc(O)cc1 0.234
C#CCN([C@@H](Cc1ccc(O)cc1)C(=O)OC)[C@@H](/C=C/C1CC1)[C@H](O)Cc1ccccc1 -3.55
CCOC(=O)c1ccc(NC(=O)O[C@H]2[C@H](OC(=O)Nc3ccc4c(c3)OCO4)[C@@H](OC(=O)Nc3ccc4c(c3)OCO4)[C@@H](OC)O[C@@H]2CO)cc1 6.39
O=c1n(-c2ccccc2)c(=O)n2n1CC(COc1ccccc1)=C([C@H](O)CCc1ccccc1)[C@@H]2CO -2.53
COc1ccc([Si](C)(C)[C@@H]2[C@@H](CC(=O)N3Cc4ccccc4C[C@H]3CO)O[C@]3(C(=O)N(Cc4cccc(N5C(=O)c6cccc7cccc5c67)c4)c4ccccc43)[C@H]2C)cc1 -1.51
CN(C)C(=O)[C@]1(CCS(=O)(=O)c2ccccc2)N=C(c2ccc(OCCCO)cc2)O[C@@H]1c1ccccc1N=[N+]=[N-] 2.79
COC(=O)[C@@]1(Cc2ccc(OC)cc2)[C@H]2c3cc(C(=O)N4CCCC4)n(Cc4c(-c5ccccc5)noc4C)c3C[C@H]2CN1C(=O)c1ccccc1 0.44
O=C1O[C@H](c2ccccc2)[C@H](c2ccccc2)N2[C@H]1[C@@H](C(=O)O)[C@]1(C(=O)Nc3ccc(C#CC4=CCCCC4)cc31)[C@H]2c1ccc(O)cc1 -0.179
COc1cc2c(cc1OC)CN(C(=O)[C@@H]1[C@H]3C(=O)O[C@H](c4ccccc4)[C@H](c4ccccc4)N3[C@H](c3ccc(OCCO)cc3)[C@@]13C(=O)Nc1ccccc13)CC2 2.03
COC(=O)[C@@]1(Cc2ccccc2)[C@H]2c3cc(C(=O)N(C)C)n(CCN4CNCC4=O)c3C[C@H]2CN1C(=O)c1ccccc1 0.37
CN(C)c1ccc(C(O)C2C=CC3C(=O)N(c4ccccc4)C(=O)C3N2Nc2ccc([N+](=O)[O-])cc2)cc1 (stereo unspecified) 0.975
C=C(C)c1cc2c(c(CCCCCC)n1)[Si](C(C)C)(C(C)C)OC2 -0.647
O=C1O[C@@H](c2ccccc2)[C@@H](c2ccccc2)N2[C@@H](c3ccc(O)cc3)[C@]3(C(=O)Nc4ccc(C#CC5(O)CCCCCC5)cc43)[C@@H](C(=O)NC[C@H](O)c3ccccc3)[C@H]12 0.106
COCCCNC(=O)[C@@]1(Cc2ccccc2N=[N+]=[N-])N=C(c2ccc(OCCCO)cc2)O[C@H]1c1ccccc1 -1.98
O=C1O[C@H](c2ccccc2)[C@H](c2ccccc2)N2[C@H]1[C@@H](C(=O)Nc1nc3ccccc3s1)[C@]1(C(=O)Nc3ccc(C#CCCO)cc31)[C@H]2c1ccc(O)cc1 0.912
COC(=O)[C@@]1(Cc2ccccc2)[C@H]2c3cc(C(=O)N(C)C)n(CCc4ccc(O)c(OC)c4)c3C[C@H]2CN1C(=O)c1ccccc1 0.96
O=C1OCC=C[C@H]2OC34C=CCN(c5ccc(Cl)cc5)C(=O)[C@H]3N(CCO)C(=O)[C@@H]4[C@@H]12 (stereo partly specified) 0.782
CC(C)Cc1ccc(CN2CC[C@@H](NC(=O)Nc3ccccc3)C2)cc1 -0.445
C=CCC(OC(C)=O)[C@@H]1[C@@H](N(Cc2cc3ccccc3o2)C(=O)c2ccc(-c3ccccc3)cc2)c2cc(OCCCO)ccc2N1C(=O)c1ccc2ccccc2c1 (stereo partly specified) -3.52
Cc1ccc(S[C@]2(C(=O)O)CC(=O)N(Cc3ccccc3Cl)[C@@H]2c2ccc(CO)cc2I)cc1 0.11
COCCCNC(=O)[C@@]1(Sc2ccc(C)cc2)CC(=O)N(C2CCCCC2)[C@@H]1c1ccc(CO)cc1 -0.721
COCC1=C2[C@@H](CCc3ccccc3)OB(O)C[C@@H]2[C@@H]2C(=O)C=CC(=O)[C@@H]2C1 -0.632
COc1ccc([Si](C)(C)[C@@H]2[C@@H](CCn3cc([C@H](O)c4ccccc4)nn3)O[C@]3(C(=O)N(Cc4ccc(N5CCC5=O)cc4)c4ccccc43)[C@H]2C)cc1 -0.96
CCOc1cc(C(O)C2C=CC3C(=O)N(C)C(=O)C3N2Nc2ccccc2)ccc1O (stereo unspecified) 0.55
C=C(C(=O)CC[C@@H](OC(C)=O)c1ccc(CO)o1)C(C)C 0.776
CC(=O)NCCCC[C@@H]1NC(=O)[C@@H]2C[C@H](C(=O)NCCCC[N+](C)(C)C)[C@H](c3ccc(O)cc3)N2C1=O 1.32
CCOC(=O)C1CCCCN1 (stereo unspecified) -0.102
C=CCOC(=O)[C@H]1[C@@H]2C(=O)O[C@@H](c3ccccc3)[C@@H](c3ccccc3)N2[C@@H](c2ccc(OCCOC(=O)[C@@H]3C[C@@H]4C(=O)N[C@@H](CCCCN(C)C)C(=O)N4[C@@H]3c3ccc(O)cc3)cc2)[C@]12C(=O)Nc1ccccc12 0.585
CCCC[C@@H]1C[C@H]1[C@@H](NC(=O)c1cccs1)c1ccc(C(F)(F)F)cc1 -0.878
